Inconclusive results are not listed. A call without a number means that no potency is given here. Unmarked numbers belong to inactive results. Active and inactive are the calls of the source. Calls come from the whole dose curve.
Molecular target: Beta-2 adrenergic receptor (Homo sapiens) (UniProt P07550)
Assay: Adrenergic beta2 receptor (ADRB2) small molecule agonists, cell-based qHTS assay (AID 1963593);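 note: CHO cells stably overexpressing human ADRB2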
Method in brief: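 CHO cells stably over-expressing ADRB2 were plated overnight at 37C, then dosed with compounds plus a stimulation mix containing 100uM IBMX and 25uM Ro-20-1724 for 0.5hr at room temperature. cAMP was measured by HTRF competition, 1hr.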

Beta-2 adrenergic receptor (Homo sapiens), sequence (P07550 whole entry, looked up): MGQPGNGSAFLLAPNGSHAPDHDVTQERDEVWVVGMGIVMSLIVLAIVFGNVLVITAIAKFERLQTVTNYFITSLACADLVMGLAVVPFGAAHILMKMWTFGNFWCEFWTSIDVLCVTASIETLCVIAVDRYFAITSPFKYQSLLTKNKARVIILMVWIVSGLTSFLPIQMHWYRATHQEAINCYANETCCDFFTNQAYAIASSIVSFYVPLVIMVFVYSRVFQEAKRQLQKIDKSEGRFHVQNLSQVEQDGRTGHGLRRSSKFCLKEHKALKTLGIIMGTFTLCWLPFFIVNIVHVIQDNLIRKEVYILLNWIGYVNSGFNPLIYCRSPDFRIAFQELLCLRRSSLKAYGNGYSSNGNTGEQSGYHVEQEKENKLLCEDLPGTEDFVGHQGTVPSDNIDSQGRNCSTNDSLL

With COc1ccc(C(O)(c2cncnc2)C2CC2)cc1 (stereo not drawn) the Potency was “inactive”.
In the case of CC(C)(Cl)Cl, the Potency is reported as “inactive”.
In the case of Nc1ccc(Cl)c(Cl)c1, the Potency is reported as “inactive”.
CCCCN=C=O was tested, and the Potency was “inactive”.
In the case of C=CC(=O)OC(C)(C)C, the Potency is reported as “inactive”.
With CCCSC(=O)Cl the Potency was “inactive”.
For CC(C)[N+](C)(CCC(C(N)=O)(c1ccccc1)c1ccccc1)C(C)C, the Potency was “inactive”.
With N#CCCCl the Potency was “inactive”.
Nc1ccccc1C(=O)O was tested, and the Potency was “inactive”.
With CC(O)CN1CCN(CC(=O)[O-])CCN(CC(=O)[O-])CCN(CC(=O)[O-])CC1.[Gd+3] (stereo not drawn) the Potency was “inactive”.
C#CCO was tested, and the Potency was “inactive”.
C(=NC1CCCCC1)=NC1CCCCC1 was tested, and the Potency was “inactive”.
For CCCCOCC1CO1 (stereo not drawn), the Potency was “inactive”.
CCCCCCCCCCCOC(=O)c1ccccc1C(=O)OCCCCCCCCCCC was tested, and the Potency was “inactive”.
In the case of ClC1=C(Cl)[C@]2(Cl)[C@@H]3[C@@H](Cl)[C@H](Cl)C[C@@H]3[C@@]1(Cl)C2(Cl)Cl, the Potency is reported as “inactive”.
For O=C(CBr)c1ccc(O)cc1, the Potency was “inactive”.
CCCCOC(=O)c1ccccc1C(=O)OCCCC was tested, and the Potency was “inactive”.
For Cc1ccc(C(=O)Cl)cc1, the Potency was “inactive”.
CN(C)C(=O)C(c1ccccc1)c1ccccc1 was tested, and the Potency was “inactive”.
COc1cc(N)c(Cl)cc1C(=O)NC1CN2CCC1CC2 (stereo not drawn) was tested, and the Potency was “inactive”.
In the case of O=[N+]([O-])c1ccccc1O, the Potency is reported as “inactive”.
For O=C(O)C(F)(F)C(F)(F)C(F)(F)C(F)(F)C(F)(F)C(F)(F)C(F)(F)F, the Potency was “inactive”.
In the case of COC(=O)C(Cl)C(=O)OC, the Potency is reported as “inactive”.
CCC(=O)c1ccccc1 was tested, and the Potency was “inactive”.
For COc1cc(OC)nc(Sc2cccc(Cl)c2C(=O)O)n1, the Potency was “inactive”.
For O=C(O)c1ccccn1, the Potency was “inactive”.
For COC(=O)NC(=S)Nc1ccccc1NC(=S)NC(=O)OC, the Potency was “inactive”.
For CCOC(=O)Nc1cccc(OC(=O)Nc2ccccc2)c1, the Potency was “inactive”.
With CC(C)c1ccc(O)cc1 the Potency was “inactive”.
For CCN(CC)Cc1nccn1-c1ccc([N+](=O)[O-])cc1C(=O)c1ccccc1Cl, the Potency was “inactive”.
Cc1nn(-c2cc(NS(C)(=O)=O)c(Cl)cc2Cl)c(=O)n1C(F)F was tested, and the Potency was “inactive”.
For Cc1cnc[nH]1, the Potency was “inactive”.
With C=CC1CC=CCC1 (stereo not drawn) the Potency was “inactive”.
N#Cc1ccc(Cl)cc1 was tested, and the Potency was “inactive”.
In the case of N#Cc1ccccn1, the Potency is reported as “inactive”.
For Brc1c(Br)c(Br)c(Oc2c(Br)c(Br)c(Br)c(Br)c2Br)c(Br)c1Br, the activation was -14.9% [at 19 µM].
For CCCOC(=O)c1ccccc1C(=O)OCCC, the Potency was “inactive”.
For O=[N+]([O-])c1ccc([As](=O)(O)O)cc1, the Potency was “inactive”.
With Oc1ccccc1Cl the Potency was “inactive”.
CCCCCCCCCCOC(=O)c1ccccc1C(=O)OCCCCCCCCCC was tested, and the Potency was “inactive”.
With O=[N+]([O-])c1ccc(Cl)cc1 the Potency was “inactive”.
In the case of C=C1CC[C@@]2(O)[C@H]3Cc4ccc(O)c5c4[C@@]2(CCN3CC2CC2)[C@H]1O5, the Potency is reported as “inactive”.
CC(C)(C)OOC(C)(C)CCC(C)(C)OOC(C)(C)C was tested, and the Potency was “inactive”.
With Clc1ccc(C(c2ccc(Cl)cc2)C(Cl)(Cl)Cl)cc1 the Potency was “inactive”.
For N#CCc1ccccc1, the Potency was “inactive”.
With C1CC2OC2CC1C1CO1 (stereo not drawn) the Potency was “inactive”.
In the case of CCCCCCCCCCBr, the Potency is reported as “inactive”.
For COc1ccccc1OC, the Potency was “inactive”.
c1ccc(P(c2ccccc2)c2ccccc2)cc1 was tested, and the Potency was “inactive”.
For C=CC1(C)OC(=O)N(c2cc(Cl)cc(Cl)c2)C1=O (stereo not drawn), the Potency was “inactive”.
For N#Cc1ccncc1, the Potency was “inactive”.
With CCCC(C)(COC(N)=O)COC(=O)NC(C)C (stereo not drawn) the Potency was “inactive”.
CC(C#N)CCC#N (stereo not drawn) was tested, and the Potency was “inactive”.
For CCCN(CCC)c1c([N+](=O)[O-])cc(C(C)C)cc1[N+](=O)[O-], the Potency was “inactive”.
c1ccc(N2CCNCC2)cc1 was tested, and the Potency was “inactive”.
With O=P(OCCCl)(OCCCl)OCCCl the Potency was “inactive”.
For COc1c(C(C)(C)C)cc([N+](=O)[O-])c(C)c1[N+](=O)[O-], the Potency was “inactive”.
OCc1ccco1 was tested, and the Potency was “inactive”.
COC(=O)Cc1ccccc1 was tested, and the Potency was “inactive”.
In the case of CC(C)NC(C)C, the Potency is reported as “inactive”.
In the case of O=C(O)c1ccc(=O)[nH]c1, the Potency is reported as “inactive”.
In the case of CC(=NC#N)N(C)Cc1ccc(Cl)nc1, the Potency is reported as “inactive”.
For OCCOc1ccccc1, the Potency was “inactive”.
O=NN(c1ccccc1)c1ccccc1 was tested, and the Potency was “inactive”.
In the case of CCCCCCCCOC(=O)c1ccc(C(=O)OCCCCCCCC)c(C(=O)OCCCCCCCC)c1, the Potency is reported as “inactive”.
In the case of O=C(NCO)NCO, the Potency is reported as “inactive”.
CCOP(=O)(OCC)OP(=O)(OCC)OCC was tested, and the Potency was “inactive”.
With Cc1ccc2c(c1N)C(=O)c1ccccc1C2=O the Potency was “inactive”.
